# Bioassay records as filed in PubChem.
# Compounds with a hit are over-represented: about 2.2% of the library has one in this group of screens.
# LDHA block = qHTS assay for inhibitors of human lactate dehydrogenase; purified LDHA, NADH/diaphorase-resazurin fluorescence; stronger effect = lower value; activity change, % (values are at about 110 or 230 µM); hit rate 0.15% among 480,000; AID 1347041, 2019; in the data active means activity change below about -30%; inconclusive means mostly about -25% to -30%;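 further: plate controls were DMSO wells for no effect and wells without enzyme for full effect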
#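 Enzyme activity of human lactate dehydrogenase 5 (2 nM; 0.06 mM NADH, 0.2 mM pyruvate, 5 min, RT) is measured via a resazurin/diaphorase fluorescence readout of residual NADH.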
# TGFb inhibitor = qHTS for Inhibitors of TGF-b; hit rate 1.2% among 410,000; HepG2 CAGA-GFP TGF-b/SMAD3 reporter, GFP fluorescence, 18 h; TGF-beta stimulated, 500 pg/mL final; Potency, µM (top dose mostly 46.1 µM), for inactives: at the highest dose activity, negative = inhibition, usual class: inhibitors; further: potency means the concentration at half of the fitted maximal effect; on the % scale 0 is the no-effect control and ±100 the full control effect; nearly all actives have a fitted effect of over 65% in size
#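 Cell-based qHTS in HEPG2 carrying a CAGA-GFP Smad reporter; compounds added before 500 pg/mL final TGF-beta, 18 h incubation at 37 degrees C, GFP fluorescence quantified per cell by imaging cytometry.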
# HepG2 viability = qHTS for Inhibitors of TGF-b: Cytotox Counterscreen | HepG2 CAGA-GFP viability, ATP luminescence, 18 h | Potency, µM (series often up to 46.1 µM), for the others: top-dose activity change, negative = cytotoxicity, usual class: cytotoxic | hit rate 0.76% among 410,000 | AID 588856, 2011; further: potency means the concentration at half of the fitted maximal effect
#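 HepG2 CAGA-GFP cells (1000/well, DMEM with 1% FBS) received compound, then TGF-beta at 500 pg/mL final, and were incubated 18 hours at 37 degrees C. Viability was read by CellTiter-Glo luminescence. Media-only wells were set as complete cell-killing and DMSO as no toxicity.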
# ATXN2 expr inh = Primary qHTS for Inhibitors of ATXN expression | HEK-293 ATXN2-luciferase reporter, luminescence, 24 h | AID 1745845, 2022 | Potency, µM (doses to about 57 µM), without a hit: at the top dose activity change, negative = inhibition, most hits filed as inhibitors | hit rate 0.72% among 360,000; further: potency means the concentration at half of the fitted maximal effect; on the % scale 0 is the no-effect control and ±100 the full control effect; nearly all actives have a fitted effect of over 55% in size
#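 ATXN2-luciferase reporter cells (luciferase flanked by upstream and downstream ATXN2 gene portions) were treated 24 h at 37 °C with compounds at up to 57 uM. SteadyGlo luminescence gave expression; GF-AFC fluorescence gave viability.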
# S2 tox = Viability Counterscreen for Primary qHTS for Inhibitors of ATXN expression; S2 cells (HEK-293 line with an ATXN2-luciferase reporter) viability, CellTiter-Fluor protease fluorescence, 24 h; Potency, µM (top dose mostly 56.7 µM), actives largely listed as cytotoxic; hit rate 0.49% among 400,000; AID 651635, 2014; further: potency means the concentration at half of the fitted maximal effect; nearly all actives have a fitted effect of over 40% in size
# mIDH1 inhibitor = qHTS for Inhibitors of mutant isocitrate dehydrogenase 1 (IDH1): qHTS. Isocitrate dehydrogenase [NADP] cytoplasmic (Homo sapiens), O75874. IDH1-R132H enzyme, NADPH consumption, diaphorase/resazurin fluorescence. Potency, µM (titrated, usually from 76.6 µM), without a hit: at the highest dose activity change, negative = inhibition, actives largely listed as inhibitors. hit rate 0.093% among 390,000; further: potency means the concentration at half of the fitted maximal effect; on the % scale 0 is the no-effect control and ±100 the full control effect; nearly all actives have a fitted effect of over 65% in size
# Target sequence (O75874 whole entry R132H, stated change not applied): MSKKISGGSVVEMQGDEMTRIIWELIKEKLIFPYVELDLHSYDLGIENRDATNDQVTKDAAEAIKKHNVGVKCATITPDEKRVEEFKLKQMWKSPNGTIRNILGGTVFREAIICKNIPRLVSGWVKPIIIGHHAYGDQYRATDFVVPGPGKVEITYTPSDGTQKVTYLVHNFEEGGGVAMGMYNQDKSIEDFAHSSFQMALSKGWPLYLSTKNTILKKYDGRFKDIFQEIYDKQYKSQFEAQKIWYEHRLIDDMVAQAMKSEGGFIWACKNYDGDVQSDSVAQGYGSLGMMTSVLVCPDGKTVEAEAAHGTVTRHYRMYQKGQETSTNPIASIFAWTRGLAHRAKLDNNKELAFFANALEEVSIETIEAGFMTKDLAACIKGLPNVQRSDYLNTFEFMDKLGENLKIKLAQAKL
#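 IDH1-R132H (0.5 ug/mL dispensed) in pH 7.5 Tris buffer was preincubated 30 min with compound, then given a substrate mix of 0.016 mM NADPH and 2 mM alpha-KG for 80 min at room temperature; remaining NADPH was read by diaphorase/resazurin fluorescence.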
# * = called active by the depositor; i = inactive; ? = inconclusive; . = no result given; [ ] = dose if it differs, or a comment. Unless noted, the call rests on the fitted dose curve; in most records, active means well fitted curve in the direction sought with a large enough effect; inconclusive means small, poorly fitted or top-dose-only effect, or another doubt; inactive means no such curve, though single readings can be large; an effect the other way counts as inactive or inconclusive.
SMILES,LDHA block,TGFb inhibitor,HepG2 viability,ATXN2 expr inh,S2 tox,mIDH1 inhibitor
CC(=O)Nc1ccc(Oc2sc(C(=O)c3ccccc3)c(N)c2C#N)cc1,-4,10µM*,-3%,-2%,i,-24%
COc1ccccc1C1c2ccc3ccccc3c2Oc2ncn(CCN(C)C)c(=N)c21 (centres undefined),2,?,16µM*,25µM*,22µM*,0%
CC(=O)c1cc2c(s1)-c1cc(F)ccc1OC2,4,7.1µM*,-44%,?,.,6%
Fc1c(F)c(F)c(N/N=C/c2c[nH]c3ccccc23)c(F)c1F,3,?,-32%,-23%,?,3%
COc1cccc(-c2sc3ccccc3c2-c2ccc(OCCN3CCCCC3)cc2)c1,-3,1%,-41%,?,.,5%
CCNC(=S)Nc1cc(C)ccn1,2,-14%,1µM*,7%,i,2%
COc1ccccc1NC(=O)c1ccc(NC(=O)c2cc3c(s2)CCC3)cc1,-14,-5%,-13%,-27%,i,1%
O=C(Oc1ccc(-c2cnc3ccccc3n2)cc1)c1cc([N+](=O)[O-])ccc1Cl,3,6%,10%,99%,i,0%
CCOC(=O)c1c(C)[nH]c(C2=NNC(=Nc3ccccc3)SC2)c1C,3,10µM*,-34%,.,?,-9%
COc1ccc(C)cc1NC(=O)Nc1cccc(-c2noc(C)n2)c1,-1,-14%,-29%,-29%,i,6%
CC(C)Cn1nc(C(=O)N2CCCCC2c2nc3ccccc3s2)c2ccccc2c1=O (centres undefined),4,.,.,.,.,.
NC(Cc1ccccc1)c1csc(Nc2nncc3ccccc23)n1 (centres undefined),-3,16µM*,-101%,?,.,.
CC(C)Cc1nnc(NC(=O)CCC(=O)N2CCN(Cc3ccc(F)cc3)CC2)s1,-3,-9%,-9%,-18%,i,-3%
Cc1ccc(-c2noc(-c3c(C)noc3C)n2)cc1,-1,2%,0.89µM*,.,i,-4%
CCCC[C@@H]1CNCCN1CCc1cc(C(F)(F)F)cc(C(F)(F)F)c1,2,?,-115%,?,35µM*,13%
COc1cc2c(cc1OC)C(c1ccccc1)N(C(=O)CCl)CC2 (centres undefined),-1,-20%,0%,28µM*,.,1%
O=C(CN1CCCc2ccccc21)N/N=C/c1ccccc1O,-8,?,-32%,28µM*,i,3%
O=C(O)/C=C/c1ccc2c(c1)S(=O)(=O)N(C1CCCC1)[C@H]2CC(=O)O,.,28%,28%,.,.,.
CCCCN1C2=NC(c3ccccc3)CN2c2ccccc21 (centres undefined),1,-5%,6.3µM*,-31%,i,5%
CCCc1nc2c3ccccc3ccn2c1Cc1ccc(C)cc1,-2,?,-27%,57%,?,.
Cc1ccccc1NC(=O)Nc1ccc2nc(N3CCN(C)CC3)cc(C)c2c1,-3,35%,-7%,-15%,i,-5%
CCCOC(=O)Cn1cnc2scc(-c3ccc(OC)cc3)c2c1=O,-1,0%,-8%,-2%,i,-4%
CCN(CC)CCCN=C1N[C@@H](c2cccc(F)c2)C(C(=O)OC)=C(C)N1Cc1ccccc1,-16,?,-109%,22µM*,25µM*,-8%
O=C(NC(c1ccc(Cl)cc1)c1cc(Cl)c2cccnc2c1O)c1cccnc1 (centres undefined),-2,?,-11%,?,i,-23%
CCc1ccccc1N(C)C(=O)c1cn(CC(C)C)c(=O)c2cc(OC)c(OC)cc12,3,?,-29%,-39%,?,12%
SMILES,LDHA block,TGFb inhibitor,HepG2 viability,ATXN2 expr inh,S2 tox,mIDH1 inhibitor
CCOc1cccc(OCCOCCNC(C)(C)C)c1,-32*,-17%,0%,8%,i,5%
CCN1C/C(=C/c2cccc([N+](=O)[O-])c2)C(=O)/C(=C/c2cccc([N+](=O)[O-])c2)C1,-3,?,-53%,3.2µM*,4µM*,1%
CCCCOc1c(C(=O)c2c(F)cc(C)cc2F)cnc2n[nH]cc12,.,.,.,9.7µM*,.,.
COc1ccc(C(=O)CSc2nc(C(C)(C)C)nc3ccccc23)cc1,3,20µM*,-31%,-23%,i,4%
CCSC1C(=O)N(C)C(SCC)C(=O)N1C (centres undefined),-5,1%,-2%,.,i,-5%
CCCCCCC(=O)N(O)C1CC(=O)N(c2ccc(F)cc2)C1=O (centres undefined),-1,18µM*,-3%,2%,?,1%
Cc1ccccc1N1CCN(C2CCCN(C(=O)CCc3c(C)noc3C)C2)CC1 (centres undefined),-8,0%,-23%,-19%,i,9%
CN(C)S(=O)(=O)c1cccc(NC(=O)COc2nc3ccccc3nc2N2CCOCC2)c1,-7,2%,-2%,-10%,i,8%
COc1ccc(NC(=O)N(C)C[C@@H]2Oc3cc(Br)ccc3S(=O)(=O)N([C@H](C)CO)C[C@H]2C)cc1,-35*,-10%,-19%,-2%,i,3%
COc1ccc(Nc2oc(COc3ccc(OC)cc3)nc2C#N)cc1,0,-11%,-16%,14µM*,i,6%
COc1cc(NC(=O)c2cc(=O)c3cc(C)ccc3o2)cc(OC)c1OC,0,.,.,.,.,.
CCc1nnc(NS(=O)(=O)c2ccc(N=Cc3c(C)[nH]n(-c4ccc(C)c(C)c4)c3=O)cc2)s1,-5,8%,7.1µM*,12%,i,-1%
Cc1c(N2C(=O)/C(=C/c3ccc(N(C)C)cc3)N(C)C2=S)c(=O)n(-c2ccccc2)n1C,8,-3%,-13%,1%,13µM*,0%
CCCCNC(=O)C1(C)CCCCN1Cc1ccccc1-c1ccccc1 (centres undefined),2,?,20µM*,?,i,.
